# Assay results published in PubChem BioAssay AID1159580 (chemical genetic matrix, 2015).
# Where “and” joins values, the source holds several entries; their conditions need not be identical. Equal values may be shown once. Hit rate of the full screen: of about 5,500 compounds, about 2,000 (36%) were called active. Another 18% or so got no clear call; they are omitted. The list shows a part of the results. A number with no mark means an inactive call. Cut-off read from the data, not from the text of the source: active = normalized growth mostly below about 0.91 (no sharp cut-off); inconclusive = no clear call, values can overlap the other calls; inactive = mostly above about 0.92.
# Assay: chemical genetic growth profiling, strain panel (AID 1159580);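 note: tested at 20 µM; growth read once vehicle control cultures reached saturation at 30 °C; 1 = growth at the plate median or of vehicle wells; lower values mean less growth of the strain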
# Conditions: S. cerevisiae deletion strains, growth OD
smiles,measurement,setting,value
CN(Cc1cc(Br)cc(Br)c1N)C1CCCCC1,normalized growth,"locus YAL021C, strain ccr4, hits give low values",0.979
same,normalized growth,"locus YAL026C, strain drs2, hits give low values",1.03
same,normalized growth,"locus YAL030W, strain snc1, hits give low values",1.06
same,normalized growth,"locus YBL061C, strain skt5, hits give low values",1.03
same,normalized growth,"locus YBR009C, strain hhf1, hits give low values",1
same,normalized growth,"locus YBR021W, strain FUR4, hits give low values",0.948
same,normalized growth,"locus YBR023C, strain chs3, hits give low values",1.03
same,normalized growth,"locus YBR171W, strain sec66, hits give low values",1.06
same,normalized growth,"locus YBR229C, strain ROT2, hits give low values",1.01
same,normalized growth,"locus YBR231C, strain swc5, hits give low values",1.02
same,normalized growth,"locus YBR279W, strain paf1, hits give low values",1.02
same,normalized growth,"locus YCL011C, strain gbp2, hits give low values",1.02
same,normalized growth,"locus YCL016C, strain dcc1, hits give low values",1.01
same,normalized growth,"locus YCL029C, strain bik1, hits give low values",1.02
same,normalized growth,"locus YCL061C, strain MRC1, hits give low values",1.01
same,normalized growth,"locus YCL069W, strain vba3, hits give low values",1.03
same,normalized growth,"locus YCR088W, strain abp1, hits give low values",1.05
same,normalized growth,"locus YDL005C, strain med2, hits give low values",1.07
same,normalized growth,"locus YDL035C, strain GPR1, hits give low values",0.943
same,normalized growth,"locus YDL040C, strain nat1, hits give low values",1.03
same,normalized growth,"locus YDL074C, strain BRE1, hits give low values",0.954
same,normalized growth,"locus YDL101C, strain DUN1, hits give low values",0.999
same,normalized growth,"locus YDL134C, strain PPH21, hits give low values",1
same,normalized growth,"locus YDL185W, strain tfp1, hits give low values",1.02
same,normalized growth,"locus YDL192W, strain arf1, hits give low values",1.02
same,normalized growth,"locus YDR001C, strain nth1, hits give low values",1.03
same,normalized growth,"locus YDR069C, strain doa4, hits give low values",0.983
same,normalized growth,"locus YDR101C, strain arx1, hits give low values",0.999
same,normalized growth,"locus YDR137W, strain rgp1, hits give low values",1.03
same,normalized growth,"locus YDR159W, strain sac3, hits give low values",1.09
same,normalized growth,"locus YDR162C, strain NBP2, hits give low values",1.02
same,normalized growth,"locus YDR195W, strain ref2",1.13
same,normalized growth,"locus YDR297W, strain sur2, hits give low values",1.03
same,normalized growth,"locus YDR318W, strain mcm21, hits give low values",0.982
same,normalized growth,"locus YDR334W, strain swr1, hits give low values",1.03
same,normalized growth,"locus YDR335W, strain msn5, hits give low values",1.02
same,normalized growth,"locus YDR388W, hits give low values",1.01
same,normalized growth,"locus YDR392W, strain spt3, hits give low values",0.975
same,normalized growth,"locus YDR502C, strain sam2, hits give low values",0.996
same,normalized growth,"locus YEL003W, strain gim4, hits give low values",1.01
same,normalized growth,"locus YEL037C, strain rad23, hits give low values",1.03
same,normalized growth,"locus YEL061C, strain CIN8 (second series), hits give low values",0.991
same,normalized growth,"locus YEL061C, strain CIN8, hits give low values",0.975
same,normalized growth,"locus YER015W, strain faa2, hits give low values",1.03
same,normalized growth,"locus YER016W, strain bim1, hits give low values",0.988
same,normalized growth,"locus YER110C, hits give low values",1.03
same,normalized growth,"locus YER111C, strain swi4, hits give low values",1.04
same,normalized growth,"locus YER155C, strain BEM2 (second series), hits give low values",1.03
same,normalized growth,"locus YER155C, strain BEM2, hits give low values",1.01
same,normalized growth,"locus YER167W, strain BCK2, hits give low values",1.02
same,normalized growth,"locus YFR010W, strain ubp6, hits give low values",0.994
same,normalized growth,"locus YGL078C, strain dbp3, hits give low values",1.02
same,normalized growth,"locus YGL086W, strain mad1, hits give low values",0.967
same,normalized growth,"locus YGL167C, strain pmr1, hits give low values",1.03
same,normalized growth,"locus YGL173C, strain kem1, hits give low values",0.995
same,normalized growth,"locus YGL227W, strain vid30, hits give low values",1.04
same,normalized growth,"locus YGL240W, strain doc1, hits give low values",0.965
same,normalized growth,"locus YGL248W, strain PDE1, hits give low values",0.984
same,normalized growth,"locus YGL253W, strain hxk2, hits give low values",1.03
same,normalized growth,"locus YGR135W, strain pre9, hits give low values",1.02
same,normalized growth,"locus YGR252W, strain gcn5, hits give low values",0.84
same,normalized growth,"locus YHR013C, strain ard1, hits give low values",1.06
same,normalized growth,"locus YHR027C, strain rpn1, hits give low values",1.01
same,normalized growth,"locus YHR030C, strain SLT2, hits give low values",1.02 and 0.894
same,normalized growth,"locus YHR079C, strain IRE1 (second series), hits give low values",1.02
same,normalized growth,"locus YHR079C, strain IRE1, hits give low values",0.936
same,normalized growth,"locus YHR094C, strain hxt1, hits give low values",1.03
same,normalized growth,"locus YHR129C, strain ARP1, hits give low values",1.01
same,normalized growth,"locus YHR142W, strain chs7, hits give low values",1.06
same,normalized growth,"locus YHR200W, strain rpn10, hits give low values",1.01
same,normalized growth,"locus YIL066C, strain RNR3, hits give low values",0.991
same,normalized growth,"locus YIL073C, strain SPO22, hits give low values",1.06
same,normalized growth,"locus YIL125W, strain kgd1, hits give low values",1.01
same,normalized growth,"locus YIR030C, strain dcg1, hits give low values",1.02
same,normalized growth,"locus YJL092W, strain hpr5, hits give low values",1.03
same,normalized growth,"locus YJL095W, strain BCK1 (second series), hits give low values",1.02
same,normalized growth,"locus YJL095W, strain BCK1, hits give low values",0.97 and 0.902
same,normalized growth,"locus YJL115W, strain asf1, hits give low values",1.06
same,normalized growth,"locus YJL129C, strain trk1, hits give low values",1.03
same,normalized growth,"locus YJL134W, strain LCB3, hits give low values",1.02
same,normalized growth,"locus YJL154C, strain vps35, hits give low values",1.03
same,normalized growth,"locus YJL164C, strain tpk1, hits give low values",1.02
same,normalized growth,"locus YJL166W, strain qcr8, hits give low values",1
same,normalized growth,"locus YJL168C, strain set2, hits give low values",1.02
same,normalized growth,"locus YJL187C, strain SWE1 (second series), hits give low values",0.974
same,normalized growth,"locus YJR043C, strain POL32, hits give low values",0.987
same,normalized growth,"locus YJR066W, strain TOR1, hits give low values",0.81 (active)
